Test systems include SK-MEL-2 melanoma; EKVX NSCLC; SN12C renal; UO-31 renal; CAKI-1 renal; A498 renal; CCRF-CEM leukemia; SR leukemia; RPMI-8226 leukemia; OVCAR-8 ovarian; OVCAR-5 ovarian; OVCAR-4 ovarian; IGROV1 ovarian; OVCAR-3 ovarian; HS 578T breast; NCI/ADR-RES ovarian; ACHN renal; MOLT-4 leukemia; SK-OV-3 ovarian.
Experiment in all cases: NCI-60 one-dose screen, 48 h (100 = growth as untreated, 0 = no growth, -100 = all killed)
Conditions in all cases: 10 µM unless noted

About 83,000 compounds went through this panel and 20% of them were active in at least one assay; those are over-represented in the sample as a whole.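 Results are percent growth after 48 hours of single-concentration exposure. 100 means growth as in untreated cells, lower positive values show inhibition; negative values down to -100 show cell death.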 A number with no mark means an inactive call. The source made the active and inactive calls. How the source made its calls: active means growth percent below 10; inactive means the rest.

On to `Cc1ccc(NCCN(C)C)c2c(=O)c3ccccc3sc12`, for which the growth is 71.9% in the experiment with SK-MEL-2 melanoma; 49.4% in the experiment on EKVX NSCLC; 25.1% in the experiment on SN12C renal; -30.5% (active) with UO-31 renal; -20% (active) in the experiment on CAKI-1 renal; 37.6% with A498 renal. Moreover, the growth with CCRF-CEM leukemia was 27%; with SR leukemia, 17%; in the experiment on RPMI-8226 leukemia it was -23.4% (active); in the experiment with OVCAR-8 ovarian it was 16.3%; with OVCAR-5 ovarian, 62%; with OVCAR-4 ovarian, 42.4%. Moreover, the growth was -30.9% (active) with IGROV1 ovarian, 33.8% with OVCAR-3 ovarian, 46.4% in the experiment with HS 578T breast and 38.6% with NCI/ADR-RES ovarian.
As for `COc1ccc(CN2C(=O)C(Cl)=C(Nc3cccc(C(F)(F)F)c3)C2=O)cc1`, the growth was 81.7% in the experiment on SK-MEL-2 melanoma; 63.4% with EKVX NSCLC; 72.8% with SN12C renal; 28.5% in the experiment with UO-31 renal; 52.5% with ACHN renal; 37.4% with CAKI-1 renal. Moreover, the growth in the experiment on A498 renal was 57.6%; in the experiment on MOLT-4 leukemia, 11.9%; in the experiment with SR leukemia, 9.34% (active); in the experiment on RPMI-8226 leukemia, 42.6%; in the experiment with OVCAR-8 ovarian, 42.5%; in the experiment with OVCAR-5 ovarian, 55.1%. Besides, the growth is 47.6% in the experiment on OVCAR-4 ovarian; 75.8% with SK-OV-3 ovarian; 36.1% in the experiment with IGROV1 ovarian; 57% with HS 578T breast; 38.9% in the experiment on NCI/ADR-RES ovarian.
As to `COc1nc2c(c(=O)n1C)CN(c1ccccc1)C(=O)CN2C`, the growth with SK-MEL-2 melanoma is 69.6% [100 µM]; in the experiment on EKVX NSCLC it was 58.2% [100 µM]; in the experiment on SN12C renal, 51.3% [100 µM]; in the experiment with UO-31 renal, 26% [100 µM]; in the experiment on ACHN renal, 46.4% [100 µM]; in the experiment with CAKI-1 renal it was 61.7% [100 µM]. For the same compound, the growth was 61% [100 µM] in the experiment on A498 renal; 40.6% [100 µM] in the experiment with MOLT-4 leukemia; 51.5% [100 µM] in the experiment with SR leukemia; 47.4% [100 µM] in the experiment on OVCAR-8 ovarian; 79.9% [100 µM] in the experiment on OVCAR-5 ovarian; 53.4% [100 µM] with OVCAR-4 ovarian. For the same compound, the growth is 62.5% [100 µM] in the experiment on SK-OV-3 ovarian; 37.6% [100 µM] with IGROV1 ovarian; 56.5% [100 µM] with OVCAR-3 ovarian; 59.9% [100 µM] in the experiment on HS 578T breast; 54.2% [100 µM] in the experiment on NCI/ADR-RES ovarian.
For the compound `O=C(NCCNc1cc(-c2cn(-c3ccccc3)nc2-c2cccc(O)c2)ccn1)Nc1ccccc1`, the growth is 86.4% in the experiment on SK-MEL-2 melanoma; 71.4% with EKVX NSCLC; 77.4% in the experiment with SN12C renal; 58.6% in the experiment with UO-31 renal; 88.5% with ACHN renal; 80.1% with CAKI-1 renal. Further, the growth with A498 renal was 80.8%; in the experiment with CCRF-CEM leukemia, 79.3%; in the experiment on SR leukemia, 2.22% (active); in the experiment with RPMI-8226 leukemia, 60.1%; with OVCAR-8 ovarian it was 74.3%; in the experiment with OVCAR-5 ovarian it was 92.4%. The growth with OVCAR-4 ovarian is 70.1%; with SK-OV-3 ovarian it was 65.1%; in the experiment on IGROV1 ovarian, 67%; in the experiment with OVCAR-3 ovarian, 82.3%; in the experiment with HS 578T breast, 50.5%; in the experiment on NCI/ADR-RES ovarian, 75.4%.
With `Cn1cc2c(c1)-c1nc(Nc3ccccc3)ncc1CC2`, the growth is 73.6% with SK-MEL-2 melanoma; 54.6% with EKVX NSCLC; 64.8% in the experiment with SN12C renal; 46.2% with UO-31 renal; 47.8% with ACHN renal; 48.8% with CAKI-1 renal. Besides, the growth was 6.32% (active) in the experiment on A498 renal; 61.2% with CCRF-CEM leukemia; 44.6% in the experiment on MOLT-4 leukemia; 79.6% in the experiment on OVCAR-8 ovarian; 60% in the experiment on OVCAR-5 ovarian; 69.3% in the experiment with OVCAR-4 ovarian. Moreover, the growth is 77.6% in the experiment with SK-OV-3 ovarian; 58.6% in the experiment on IGROV1 ovarian; 69.5% in the experiment with OVCAR-3 ovarian; 78.4% in the experiment on HS 578T breast; 71.6% in the experiment with NCI/ADR-RES ovarian.
`COc1cccc(-c2nn(-c3ccccc3)cc2-c2ccnc(NCCCNC(=O)Nc3ccc(Cl)c(Cl)c3)c2)c1`: the growth was -53.9% (active) in the experiment with SK-MEL-2 melanoma; 37.8% in the experiment on EKVX NSCLC; 37.5% in the experiment on SN12C renal; -34.4% (active) with UO-31 renal; 32.9% in the experiment with ACHN renal; 24% in the experiment on CAKI-1 renal. Also, the growth in the experiment with A498 renal is 4.95% (active); with CCRF-CEM leukemia it was 1.35% (active); with SR leukemia, -32.8% (active); in the experiment on RPMI-8226 leukemia, -2.49% (active); in the experiment on OVCAR-8 ovarian it was 1.46% (active); in the experiment on OVCAR-5 ovarian, 54.4%. The growth in the experiment on OVCAR-4 ovarian is 30.9%; in the experiment on SK-OV-3 ovarian, 22.2%; in the experiment with IGROV1 ovarian it was 36.6%; with NCI/ADR-RES ovarian, -20.3% (active).
As for `Cc1ccc(Cl)cc1NC(=O)c1cc2ccccc2cc1O`, the growth in the experiment on SK-MEL-2 melanoma was -12.3% (active); in the experiment on EKVX NSCLC it was 4.4% (active); with SN12C renal, -21.8% (active); in the experiment with UO-31 renal, -8.04% (active); in the experiment with ACHN renal it was -15% (active); in the experiment with CAKI-1 renal, -16.8% (active). The growth in the experiment with A498 renal was -31.4% (active); with CCRF-CEM leukemia it was -22.3% (active); in the experiment with MOLT-4 leukemia, -37.4% (active); in the experiment on RPMI-8226 leukemia it was -58.2% (active); in the experiment with OVCAR-8 ovarian, 7.85% (active); in the experiment with OVCAR-5 ovarian, -5.91% (active). Also, the growth in the experiment on OVCAR-4 ovarian was 3.71% (active); in the experiment with IGROV1 ovarian it was -5.94% (active); in the experiment with OVCAR-3 ovarian, -25.9% (active); with HS 578T breast, -21% (active); in the experiment with NCI/ADR-RES ovarian, -27.9% (active).
Turning to `COc1cccc(-c2nn(-c3ccccc3)cc2-c2ccnc(NCCNC(=O)Nc3ccc(Cl)c(Cl)c3)c2)c1`, the growth in the experiment on SK-MEL-2 melanoma is -12.1% (active); in the experiment on EKVX NSCLC it was 46.3%; with SN12C renal it was 11.5%; in the experiment with UO-31 renal, -13.1% (active); in the experiment on ACHN renal it was 14.6%; in the experiment with CAKI-1 renal, 24.5%. The growth was -9.43% (active) in the experiment on A498 renal; 8.1% (active) in the experiment on CCRF-CEM leukemia; -26.4% (active) in the experiment with SR leukemia; 11.9% with RPMI-8226 leukemia; 7.05% (active) with OVCAR-8 ovarian; 41.7% in the experiment with OVCAR-5 ovarian. The growth in the experiment on OVCAR-4 ovarian was 36.4%; in the experiment with SK-OV-3 ovarian it was 9.85% (active); in the experiment with IGROV1 ovarian, 44%; with OVCAR-3 ovarian, -6.87% (active); in the experiment on NCI/ADR-RES ovarian, -22.2% (active).
